Assay [1] can be described thus: BSK_hDFCGF_SRB: Viability Assessment in the BioMAP Diversity Plus: hDFCGF Assay (AID 2283061).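 Further: cells exposed to compound for 24 h before the read.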 The following applies: primary human foreskin fibroblasts. Summed up:
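Human foreskin fibroblasts in 96-well plates were treated 24 h. Total protein was measured by 0.1% SRB staining after 10% TCA fixation, read at 560 nm. Data were fitted bidirectionally against DMSO.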

Read-out in assay [2]: TIMP metallopeptidase inhibitor 1 (TIMP1), TIMP1 (gene 7076)
Put plainly: BSK_hDFCGF_TIMP1: BioMAP Diversity Plus: hDFCGF Assay for TIMP metallopeptidase inhibitor 1 (TIMP1) Biomarker Activity (AID 2283062). The note with it: primary human foreskin fibroblasts; actives raise or lower the signal. The method, boiled down:
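Human foreskin fibroblast primary cultures dosed for 24 h; secreted/surface TIMP-1 quantified by ELISA. Bidirectional curve fitting against DMSO baseline; cytotoxicity tracked in parallel cultures by SRB total-protein staining.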

Read-out in assay [3]: Monokine induced gamma interferon (MIG), CXCL9 (gene 4283)
Nature of the assay: BSK_hDFCGF_MIG: BioMAP Diversity Plus: hDFCGF Assay for Monokine induced gamma interferon (MIG) Biomarker Activity (AID 2283063). The following applies: primary human foreskin fibroblasts; actives raise or lower the signal. The method, boiled down: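 MIG/CXCL9 measured by ELISA 24 h after dosing primary human skin fibroblasts. Activity fitted in both directions against DMSO controls. Cytotoxicity was checked in parallel cultures by SRB staining read at 560 nm.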

Read-out in assay [4]: Matrix Metallopeptidase 1 (MMP1), MMP1 (gene 4312)
Put plainly: BSK_hDFCGF_MMP1: BioMAP Diversity Plus: hDFCGF Assay for Matrix Metallopeptidase 1 (MMP1) Biomarker Activity (AID 2283064). The note with it: primary human foreskin fibroblasts; actives raise or lower the signal. Summed up: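 ELISA read-out of MMP1 from human foreskin fibroblasts (primary skin cells), 24 h post-dose. Gain or loss of signal was fitted bidirectionally versus DMSO negative control; cytotoxicity was checked by SRB in parallel cultures.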

Read-out in assay [5]: Vascular cell adhesion molecule 1 (VCAM1), VCAM1 (gene 7412)
Nature of the assay: BSK_hDFCGF_VCAM1: BioMAP Diversity Plus: hDFCGF Assay for Vascular cell adhesion molecule 1 (VCAM1) Biomarker Activity (AID 2283065).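 On AC50: VCAM-1 protein level quantified by ELISA after 24 h chemical exposure.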 The following applies: primary human foreskin fibroblasts; actives raise or lower the signal. Summed up: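 Human foreskin fibroblast primary cells dosed with chemical, VCAM-1 measured by ELISA at 24 h. Bidirectional curve fitting relative to DMSO as negative control/baseline.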

Read-out in assay [6]: Plasminogen activator inhibitor-1 (PAI1), SERPINE1 (gene 5054)
Put plainly: BSK_hDFCGF_PAI1: BioMAP Diversity Plus: hDFCGF Assay for Plasminogen activator inhibitor-1 (PAI1) Biomarker Activity (AID 2283066). The note with it: primary human foreskin fibroblasts; actives raise or lower the signal. Summed up: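 PAI-1 levels in human dermal foreskin fibroblasts were quantified by ELISA 24 h after dosing, with gain or loss analysed against DMSO. Overt cytotoxicity was checked by sulforhodamine B total-protein staining in parallel cultures.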

Read-out in assay [7]: Intercellular Adhesion Molecule 1 (ICAM1), ICAM1 (gene 3383)
Put plainly: BSK_KF3CT_ICAM1: BioMAP Diversity Plus: KF3CT Assay for Intercellular Adhesion Molecule 1 (ICAM1) Biomarker Activity (AID 2283067). The note with it: primary human keratinocytes with fibroblasts; actives raise or lower the signal. The method, boiled down: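 Human keratinocyte–foreskin fibroblast co-culture was treated for 24 h. Cell-surface ICAM-1 was quantified by ELISA, fitted bidirectionally relative to DMSO. Cytotoxicity was checked in parallel cultures by SRB total-protein staining.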

Read-out in assay [8]: Interferon-gamma inducible Protein 10 (IP10), CXCL10 (gene 3627)
Nature of the assay: BSK_KF3CT_IP10: BioMAP Diversity Plus: KF3CT Assay for Interferon-gamma inducible Protein 10 (IP10) Biomarker Activity (AID 2283068). The following applies: primary human keratinocytes with fibroblasts; actives raise or lower the signal. The method, boiled down:
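KF3CT co-culture (keratinocytes + foreskin fibroblasts), 24 h compound, IP-10 by ELISA; bidirectional fit vs DMSO baseline.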

Assay [9] is described as follows: BSK_KF3CT_SRB: Viability Assessment in the BioMAP Diversity Plus: KF3CT Assay (AID 2283069).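 Further: read 24 h after compound addition.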 The following applies: primary human keratinocytes with fibroblasts. Summed up: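 SRB read-out at 560 nm (0.1% stain, TCA-fixed cells) gauges overt cytotoxicity in a human skin keratinocyte–fibroblast co-culture 24 h post-dosing. Signal change was fitted bidirectionally relative to DMSO control.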

Read-out in assay [10]: Interleukin-1 alpha (IL1a), IL1A (gene 3552)
Put plainly: BSK_KF3CT_IL1a: BioMAP Diversity Plus: KF3CT Assay for Interleukin-1 alpha (IL1a) Biomarker Activity (AID 2283070). The note with it: primary human keratinocytes with fibroblasts; actives raise or lower the signal. The method, boiled down: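 Primary skin co-culture (keratinocytes, foreskin fibroblasts), 24 h exposure; ELISA for IL-1a; bidirectional curve fit vs DMSO.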

Read-out in assay [11]: Transforming growth factor beta 1 (TGFb1), TGFB1 (gene 7040)
Put plainly: BSK_KF3CT_TGFb1: BioMAP Diversity Plus: KF3CT Assay for Transforming growth factor beta 1 (TGFb1) Biomarker Activity (AID 2283072). The following applies: primary human keratinocytes with fibroblasts; actives raise or lower the signal. Summed up: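 ELISA quantifies TGF-b1 at 24 h post-dose in a primary human skin co-culture of keratinocytes and fibroblasts, with gain or loss judged against DMSO. Parallel SRB total-protein staining flags overt cytotoxicity.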

Read-out in assay [12]: C-C motif chemokine 2 (Homo sapiens) (UniProt P13500)
Nature of the assay: BSK_KF3CT_MCP1: BioMAP Diversity Plus: KF3CT Assay for Monocyte Chemoattractant Protein 1 (MCP1/CCL2) Biomarker Activity (AID 2283073). The following applies: primary human keratinocytes with fibroblasts; actives raise or lower the signal. Summed up:
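Human keratinocyte–foreskin fibroblast co-culture; MCP-1 measured by ELISA 24 h after dosing. Bidirectional fit vs DMSO; cytotoxicity tracked by SRB total protein in parallel cultures.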

Read-out in assay [13]: Matrix Metallopeptidase 9 (MMP9), MMP9 (gene 4318)
Put plainly: BSK_KF3CT_MMP9: BioMAP Diversity Plus: KF3CT Assay for Matrix Metallopeptidase 9 (MMP9) Biomarker Activity (AID 2283074).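 On AC50: MMP9 protein level quantified by ELISA in the co-culture.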 The following applies: primary human keratinocytes with fibroblasts; actives raise or lower the signal. The method, boiled down:
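ELISA read-out of MMP-9 at 24 h post-dosing in a co-culture of human skin keratinocytes and foreskin fibroblasts. Gain or loss of signal was fitted in both directions against DMSO.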

Read-out in assay [14]: urokinase plasminogen activator (uPA), PLAU (gene 5328)
Nature of the assay: BSK_KF3CT_uPA: BioMAP Diversity Plus: KF3CT Assay for urokinase plasminogen activator (uPA) Biomarker Activity (AID 2283075). The note with it: primary human keratinocytes with fibroblasts; actives raise or lower the signal. The method, boiled down: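 Skin co-culture (keratinocytes + foreskin fibroblasts), human primary; 24 h post-dose; uPA by ELISA; gain/loss fit vs DMSO baseline.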

Read-out in assay [15]: E-selectin (Homo sapiens) (UniProt P16581)
Nature of the assay: BSK_LPS_Eselectin: BioMAP Diversity Plus: LPS Assay for Eselectin Biomarker Activity (AID 2283077). The note with it: primary human HUVEC with PBMC; actives raise or lower the signal. Summed up: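 Human umbilical vein endothelial cells co-cultured with PBMC under LPS stimulation; cell-surface E-selectin measured by ELISA 24 h after dosing. Change in either direction versus DMSO, with SRB total-protein staining in parallel cultures for cytotoxicity.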

Read-out in assay [16]: Interleukin-8 (IL8), CXCL8 (gene 3576)
Put plainly: BSK_LPS_IL8: BioMAP Diversity Plus: LPS Assay for Interleukin-8 (IL8) Biomarker Activity (AID 2283078). The note with it: primary human HUVEC with PBMC; actives raise or lower the signal. Summed up:
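Human umbilical vein endothelial cells co-cultured with PBMC, LPS-stimulated, exposed to compound for 24 h. IL-8 quantified by ELISA; fitted in both directions against DMSO, with SRB total-protein staining of parallel cultures for cytotoxicity.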

The nature of assay [17]: BSK_LPS_SRB: Viability Assessment in the BioMAP Diversity Plus: LPS Assay (AID 2283079).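 Further: total protein by sulforhodamine B absorbance as a cytotoxicity measure; measured one day after compound addition.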 The following applies: primary human HUVEC with PBMC. Summed up: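 Co-culture of human umbilical vein endothelial cells and PBMC, read 24 h after dosing. Total protein by 0.1% SRB staining after 10% TCA fixation, absorbance at 560 nm; bidirectional fit against DMSO.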
Read-out in assay [18]: Interleukin-1 alpha (IL1a), IL1A (gene 3552)
Nature of the assay: BSK_LPS_IL1a: BioMAP Diversity Plus: LPS Assay for Interleukin-1 alpha (IL1a) Biomarker Activity (AID 2283080). The note with it: primary human HUVEC with PBMC; actives raise or lower the signal. The method, boiled down: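 Human umbilical vein endothelial cells co-cultured with PBMC and stimulated with LPS; IL-1a measured by ELISA 24 h after dosing. Bidirectional fitting against DMSO; cytotoxicity checked by SRB staining in parallel cultures.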

Read-out in another assay: CD40, CD40 (gene 958)
Put plainly: BSK_LPS_CD40: BioMAP Diversity Plus: LPS Assay for CD40 Biomarker Activity (AID 2283076). The note with it: primary human HUVEC with PBMC; actives raise or lower the signal. The method, boiled down: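 HUVEC plus PBMC co-culture stimulated with LPS; CD40 quantified by ELISA 24 h after compound dosing. Fitting was bidirectional relative to DMSO. SRB staining of parallel cultures flagged overt cytotoxicity.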

Read-out in assay [19]: TIMP metallopeptidase inhibitor 2 (TIMP2), TIMP2 (gene 7077)
Put plainly: BSK_KF3CT_TIMP2: BioMAP Diversity Plus: KF3CT Assay for TIMP metallopeptidase inhibitor 2 (TIMP2) Biomarker Activity (AID 2283071). The following applies: primary human keratinocytes with fibroblasts; actives raise or lower the signal. The method, boiled down: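 TIMP-2 measured by ELISA at 24 h in human keratinocyte/fibroblast primary co-cultures exposed to chemicals. Both increases and decreases were fitted against DMSO. Parallel cultures were stained with SRB for total protein as an overt-cytotoxicity check.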

In PubChem BioAssay (EPA / NIEHS) one finds outcome and AC50 data, which are given here for seven compounds.

Active and inactive are the calls of the source. How the source made its calls: active means hit-call score of the fitted dose curve at least 0.9, where 1 is the maximum; inactive means score below 0.9.

Chain of E-selectin (Homo sapiens) (P16581 whole entry, looked up): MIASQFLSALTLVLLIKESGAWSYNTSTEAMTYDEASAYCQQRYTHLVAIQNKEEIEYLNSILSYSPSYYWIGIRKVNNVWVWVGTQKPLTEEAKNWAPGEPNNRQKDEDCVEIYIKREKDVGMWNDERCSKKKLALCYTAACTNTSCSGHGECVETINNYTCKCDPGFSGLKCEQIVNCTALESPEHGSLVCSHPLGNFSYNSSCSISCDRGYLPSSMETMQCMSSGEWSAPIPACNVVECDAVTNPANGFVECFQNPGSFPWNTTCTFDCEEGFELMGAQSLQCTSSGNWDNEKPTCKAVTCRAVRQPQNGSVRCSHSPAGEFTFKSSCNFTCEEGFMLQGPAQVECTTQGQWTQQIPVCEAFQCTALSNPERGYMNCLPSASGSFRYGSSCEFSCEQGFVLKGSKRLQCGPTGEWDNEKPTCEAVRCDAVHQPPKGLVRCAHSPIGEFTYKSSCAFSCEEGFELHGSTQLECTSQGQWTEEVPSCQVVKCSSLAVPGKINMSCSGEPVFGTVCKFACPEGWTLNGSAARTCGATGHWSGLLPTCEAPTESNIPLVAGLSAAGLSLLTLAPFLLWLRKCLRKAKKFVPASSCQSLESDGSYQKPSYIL

As to `Cc1ccc(C(C)C)c(O)c1`, the result in [1], in assay [2], in [3], in assay [4], in assay [5] and in [6] was inactive. The result in assay [7], in assay [8], in assay [9], in assay [10], in [11] and in assay [12] was inactive. The outcome in assay [13], in [14], in [15], in assay [16], in assay [17] and in assay [18] was inactive.
The term AC50 denotes the concentration giving half of the maximal activity seen. Take `CNCc1cc(F)ccc1Oc1ccc(Cl)c(Cl)c1`: the result in assay [1], in [2], in [3], in assay [4], in assay [5] and in [7] was inactive. The result in assay [8], in assay [9], in assay [10], in assay [12], in [13] and in [15] was inactive. Besides, in assay [18], the outcome was inactive. In addition, the concentration at half-maximal activity (AC50) in assay [14] was 30.5 µM (active); in the assay with CD40, CD40 (gene 958) it was 15 µM (active); in [16], 15.7 µM (active); in assay [17], 30 µM (active).
Take `CC(=O)OC/C=C(\C)CCC=C(C)C`: the result in assay [1], in assay [2], in [3], in assay [4], in [6] and in assay [7] was inactive. For the same compound, the outcome in [8], in assay [9], in [10], in assay [19], in assay [12] and in assay [13] was inactive. The result in assay [14], in [15], in [16], in assay [17] and in assay [18] was inactive.
As for `CCCCN(CCCC)CCCC`, the outcome in [1], in [2], in assay [3], in [4], in assay [5] and in assay [7] was inactive. The outcome in assay [8], in assay [10], in [19], in assay [11], in [12] and in [13] was inactive. Besides, the result in [14], in assay [15], in [16], in assay [17] and in assay [18] was inactive.
For `NCC1(Cc2noc(=O)[nH]2)CCCCC1`, the outcome in [1], in assay [2], in [3], in [4], in assay [5] and in assay [7] was inactive. In addition, the result in assay [8], in assay [10], in [19], in assay [11], in assay [12] and in assay [13] was inactive. For the same compound, the outcome in [14], in assay [15], in [16], in assay [17] and in assay [18] was inactive.
In the case of `CCCCCCCCCCCCCO`, the concentration at half-maximal activity (AC50) was 13.1 µM (active) in assay [1]; 13.1 µM (active) in assay [2]; 24.3 µM (active) in [3]; 15.6 µM (active) in [4]; 9.95 µM (active) in assay [5]; 36.7 µM (active) in assay [7]. Further, the concentration at half-maximal activity (AC50) in [8] is 36.2 µM (active); in [9], 31.9 µM (active); in [10], 35.2 µM (active); in assay [11], 32.1 µM (active); in assay [12], 26.1 µM (active); in assay [13], 31.2 µM (active). Besides, the AC50 in assay [14] is 37.6 µM (active); in assay [16], 34.2 µM (active). Further, the result in assay [15], in [17] and in assay [18] was inactive.
With `C[C@]12C=CC(=O)C=C1CC[C@@H]1[C@@H]2C(=O)C[C@@]2(C)[C@H]1CC[C@]2(O)C(=O)CO`, the result in assay [1], in assay [2], in [3], in assay [4], in assay [6] and in [7] was inactive. Moreover, the outcome in assay [8], in [9], in assay [10], in assay [19], in assay [11] and in assay [12] was inactive. For the same compound, the result in assay [13], in assay [14], in [15], in assay [16], in assay [17] and in assay [18] was inactive.
